These results are taken from PubChem BioAssay (EPA / NIEHS).

By AC50 is commonly meant the midpoint of the concentration-response curve, whichever way the signal moves.

Values joined by “and” are separate entries in the source; they are usually repeats but may differ in a detail not shown here. Identical values can stand only once. A structure can be active in one record and inactive in another. Active and inactive are the calls of the source. How the source made its calls: active means hit-call score of the fitted dose curve at least 0.9, where 1 is the maximum; inactive means score below 0.9.

Read-out in the experiment: Matrix Metallopeptidase 1 (MMP1), MMP1 (gene 4312)
Kind of experiment: BSK_BE3C_MMP1: BioMAP Diversity Plus: BE3C Assay for Matrix Metallopeptidase 1 (MMP1) Biomarker Activity (AID 2283024). As to conditions: primary human bronchial epithelial cells; actives raise or lower the signal. The procedure:
BSK_BE3C is a cell-based, multiplexed-readout assay that uses bronchial epithelial cell, a human lung primary cell, with measurements taken at 24 hours after chemical dosing in a 96-well plate.BSK_BE3C_MMP1 is an assay component measured in the BSK_BE3C assay. It measures MMP-1 antibody related to regulation of gene expression using ELISA technology.Data from the assay component BSK_BE3C_MMP1 was analyzed into 1 assay endpoint. This assay endpoint, BSK_BE3C_MMP1, was analyzed with bidirectional fitting relative to DMSO as the negative control and baseline of activity. Using a type of binding reporter, gain or loss-of-signal activity can be used to understand changes in the signaling as they relate to the gene MMP1. Furthermore, this assay endpoint can be referred to as a primary readout, because this assay has produced multiple assay endpoints where this one serves a signaling function. To generalize the intended target to other relatable targets, this assay endpoint is annotated to the protease intended target family, where the subfamily is matrix metalloproteinase.
The levels of cell surface (or secreted, indicated by the prefix "s") biomarker endpoints were measured by ELISA. Overt cytotoxicity to cells in confluent adherent cultures (all systems other than the BT system) was assessed by measuring total protein levels using sulforhodamine B (SRB) staining in parallel cultures at the time of biomarker measurements, indicated as SRB endpoints. For proliferation assays for adherent cell types, individual cell types are cultured at sub-confluence and relative cell numbers quantified by SRB staining at time points optimized for each system (48 h: 3C and CASM3C systems; 72 h: BT and HDF3CGF systems; 96 h: SAg system). SRB was performed by staining cells with 0.1% SRB after fixation with 10% TCA and reading wells at 560 nm.Viability and proliferation of PBMC (T cells) was quantified by Alamar Blue reduction for the SAg and BT systems. For PBMC viability (referred to as PBMC Cytotoxicity within the assay endpoint names), cells were plated (75,000/well in a 96-well plate) and then chemical samples added for 1 h before addition of activators, SEB and TSST-1 (20 ng/mL final concentration each). Cells were incubated for 90 h. Then, Alamar Blue (20 uL/well) (Invitrogen, Cat DAL1100) was added for 6 h, and the plates were read with a fluorescence microplate reader at 546/580 nm (excitation/emission). For PBMC proliferation, cells were plated and activated as above but incubated for only 16 h prior to addition of Alamar Blue. Plates were read after 6 h.
In the case of `COC(C)(C)CCC[C@H](C)C/C=C/C(C)=C/C(=O)OC(C)C`, the half-maximal activity concentration (AC50) was 20 µM (active).

As for `O=[N+]([O-])O`, the result was inactive.

`CC(C)CCCCCCCOC(=O)c1ccccc1C(=O)OCCCCCCCC(C)C`: the result was inactive.

As for `Nc1ccc(-c2ccc(N)c(N)c2)cc1N`, the outcome was inactive.

On to `CC1(C)[C@H](C(=O)O[C@H](C#N)c2cccc(Oc3ccccc3)c2)[C@@H]1C=C(Br)Br`, for which the result was inactive.

Turning to `O=S(=O)(c1ccccc1)c1ccccc1`, the result was inactive.

As for `CCCOC(=O)c1ccccc1C(=O)OCCC`, the outcome was inactive.

As for `CCC(C)c1cc([N+](=O)[O-])cc([N+](=O)[O-])c1OC(=O)C=C(C)C` (centres undefined), the AC50 was 34.2 µM (active).

Turning to `O=c1c2ccccc2c(=O)c2c1cc(Cl)c1[nH]c3c([nH]c12)c(Cl)cc1c(=O)c2ccccc2c(=O)c13`, the half-maximal activity concentration (AC50) is 20 µM (active).

For `[Cd+2].[Cl-].[Cl-]`, the result was inactive.

For `COc1ccc(CO)cc1`, the result was inactive.

For the compound `COCC(=O)N(c1c(C)cccc1C)N1CCOC1=O`, the outcome was inactive.

Regarding `CC(C)(C)C(O)C(Oc1ccc(-c2ccccc2)cc1)n1cncn1` (centres undefined), the result was inactive.

Turning to `O=[N+]([O-])C=Cc1ccccc1`, the AC50 is 11.3 µM (active).

Regarding `CC(C)CCCCCCCOP(=O)(Oc1ccccc1)Oc1ccccc1`, the outcome was inactive.

In the case of `C=CCN(CC=C)C(=O)C(Cl)Cl`, the result was inactive.

With `CC(C)(C)C(=O)CCl`, the result was inactive.

Take `CCCCCCCCCCCC#N`: the outcome was inactive.

For the compound `CNC(=O)Oc1cc(C)c(SC)c(C)c1`, the result was inactive.

Turning to `c1ccc(Nc2ccc3ccccc3c2)cc1`, the result was inactive.

In the case of `CCCC[N+](CCCC)(CCCC)CCCC`, the result was inactive and the AC50 is 3.97 µM (active).

Turning to `Oc1cc(Cl)ccc1Cl`, the outcome was inactive.

For the compound `Oc1ccc(C2(c3ccc(O)cc3)c3ccccc3-c3ccccc32)cc1`, the outcome was inactive.

Take `O=c1[nH]c(Cl)c(Cl)cc1Cl`: the result was inactive.

Turning to `C=CC(=O)OCC(CC)CCCC` (centres undefined), the outcome was inactive.

For `O=[N+]([O-])c1ccc(Cl)cc1`, the outcome was inactive.

Take `N#CCCCCC#N`: the result was inactive.

As to `O=C1C(Cl)=C(Cl)C(=O)C(Cl)=C1Cl`, the AC50 was 33.9 µM (active).

Consider `O=C(O)CCCc1ccc(N(CCCl)CCCl)cc1`, for which the outcome was inactive.

For `CC(C)(c1cc(Cl)c(O)c(Cl)c1)c1cc(Cl)c(O)c(Cl)c1`, the AC50 is 9.58 µM (active).

With `CC(C)COP(=O)(OCC(C)C)OCC(C)C`, the outcome was inactive.

As for `CC(=O)/C=C/c1ccccc1`, the result was inactive.

Take `O=C(CCl)c1ccccc1`: the outcome was inactive.

On to `O=P1(NCCCl)OCCCN1CCCl` (centres undefined), for which the result was inactive.

With `O=C1C=CC(=O)C=C1`, the AC50 is 5.14 µM (active) and 4.77 µM (active).

For `CCc1cc(C)cc(CC)c1-c1c(OC(=O)C(C)(C)C)n2n(c1=O)CCOCC2`, the result was inactive.

`Clc1ccc(-c2ccccc2)cc1`: the outcome was inactive.

Regarding `Cc1ccc(OP(=O)(Oc2ccc(C)cc2)Oc2ccc(C)cc2)cc1` (tested in a mixture with another compound), the AC50 was 3.35 µM (active).
